In PubChem BioAssay (NCATS):
Results filed as inconclusive are left out. Calls of active or inactive are those of the source. Unless noted, calls follow the shape of the dose curve; as a rule, active = well fitted curve in either direction with a large enough effect (not every such curve was filed as active); inconclusive = small, poorly fitted or top-dose-only effect, or another doubt; inactive = flat fitted curve, though single readings scatter.

Columns and labels:
[1] = AP1 Signaling Pathway (AID 357); conditions: ME-180 AP-1-bla reporter, EGF-induced, beta-lactamase ratio, 5 h;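 also: ME-180 reporter cells stimulated with EGF at its EC50 level; % is scaled to controls: 0 for no effect and ±100 for the full control effect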
Outline: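 A ratiometric CCF4 readout (405 nm excitation; 460 and 530 nm emission) quantified AP-1-driven beta-lactamase in ME-180 cells after 5 h with compound and EC50 EGF; AC50 values were derived for activators and inhibitors.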

[2] = NFAT Signaling Pathway (AID 444); conditions: Jurkat NFAT-bla M1, carbachol, beta-lactamase ratio, 5 h;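 also: carbachol stimulus at about its EC50 of 1 µM final; % is scaled to controls: 0 for no effect and ±100 for the full control effect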
Outline: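 Read-out: CCF4 FRET ratio (460 nm/530 nm) after 1 h RT dye loading, used for %activity and AC50 from titration series. Cells: Jurkat NFAT-β-lactamase/M1 line, treated with compound plus 1 uM carbachol for 5 h, 37 °C.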

[3] = Stat Signaling Pathway (AID 446); conditions: ME-180 (cervical carcinoma) SIE beta-lactamase reporter, IL-6 stimulated, 5 h;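 also: ME-180 cervical cancer cells given 40 pM IL-6 alongside compound; SIE-controlled beta-lactamase reporter measured as 460/530 nm FRET emission ratio; % is scaled to controls: 0 for no effect and ±100 for the full control effect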
Outline: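 IL-6/STAT signaling read in ME-180 cells via an SIE beta-lactamase reporter. Stimulus was 40 pM IL-6 (its AC50) for 5 hrs, so both activation and inhibition register.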

[4] = target: Glucocorticoid receptor (Homo sapiens) (UniProt P04150); experiment: GR-GFP Redistribution (AID 450;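 active = compounds whose dose series gives a full or clear partial fitted curve of increased nuclear translocation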; also: potency is read from the fitted curve at half-maximal effect); conditions: U2OS GR-GFP nuclear translocation, laser cytometry, 2 h
[5] = target: Glucocorticoid receptor (Homo sapiens) (UniProt P04150); experiment: GR-EFC Redistribution (AID 451; calls by dose curve; also: potency is read from the fitted curve at half-maximal effect); conditions: CHO-K1 GR-EFC translocation, beta-gal luminescence, 2 h
Outline: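 Translocation of GR-ED fusion to nuclear EA restores b-gal, read by luminescence after 1 h room-temperature detection. Engineered CHO-K1 biosensor cells, 1,000/well, exposed 2 h at 37 C to titrations up to 46 uM final.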

[6] = target: Mitogen-activated protein kinase 10 (Mus musculus) (UniProt Q61831); experiment: JNK3 AlphaScreen Assay (AID 530); conditions: JNK3 lysate, c-Jun phosphorylation; series mostly up to 25.6 µM;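 also: kinase came from lysate of stimulated human HepG2 cells; signal reports phosphorylation of biotinylated GST-cJun 1-79 at Ser73 with 10 µM ATP; % is scaled to controls: 0 for no effect and ±100 for the full control effect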
Outline: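 Room-temperature AlphaScreen kinase assay; pre-activated HepG2 lysate as JNK3 source, biotin-GST-cJun(1-79) substrate, 10 uM ATP, compound 15 min preincubation.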

[7] = target: Cytochrome P450 1A2 (Homo sapiens) (UniProt P05177); experiment: p450-cyp1a2 (AID 410; calls by dose curve;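 also: -100% = full effect of reference inhibitor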); conditions: recombinant CYP1A2, luciferin-ME demethylation, luminescence; series mostly up to 25.6 µM
Outline: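 Inhibition was calculated relative to 57 uM furafylline (full inhibition). The reaction used human CYP1A2 at 20nM with Luciferin-ME at its Km, 100uM, driven by an NADPH-regenerating system for 60 min at room temperature.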

[8] = Cell Viability - BJ (AID 421; calls by dose curve;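 also: potency is read from the fitted curve at half-maximal effect; cells exposed to compound for 40 hours at 37 °C before readout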); conditions: BJ fibroblast viability, qHTS
Outline: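 Quantitative HTS: ATP depletion in BJ cells after 40 hr compound exposure in complete culture medium, detected with CellTiter-Glo; AC50 from standard Hill fits.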

[9] = Cell Viability - Jurkat (AID 426;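 active = dose-dependent loss of cell ATP signal giving a full or clear fitted curve, ranked by lower potency value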;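 also: potency is read from the fitted curve at half-maximal effect; cells exposed to compound for 40 hours at 37 °C before ATP read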); conditions: qHTS
Outline: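 Seed 5000 Jurkat E6-1 cells/well; add compound; incubate 40 hr at 37 °C; add CellTiter-Glo; wait 20 min at room temperature; read luminescence. Fit concentration-response with Hill equation for AC50.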

[10] = Cell Viability - Hek293 (AID 427;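 active = compounds whose dose-response curve shows a full or clear partial loss of cell viability, called from curve shape rather than a numeric limit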;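 also: potency is read from the fitted curve at half-maximal effect; cells exposed to compound for 40 hours at 37 °C before reading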); conditions: qHTS
Outline: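 AC50 values derive from Hill-modelled concentration-response of ATP-based luminescence, normalized between DMSO-only and 100 uM tamoxifen controls. Cells were exposed in complete culture medium for 40 hr at 37 °C before detection.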

[11] = Cell Viability - HepG2 (AID 433; calls by dose curve;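 also: potency is read from the fitted curve at half-maximal effect; cells exposed to compound for 40 hours; potency for ATP loss meaning cytotoxicity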); conditions: qHTS
Outline: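 In this qHTS format, a 40 h, 37 °C compound incubation of HepG2 cells in complete medium precedes a 20 min CellTiter-Glo step at room temperature. Tamoxifen and doxorubicin serve as positive controls; Hill-equation fits yield AC50.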

[12] = Cell Viability - N2a (AID 540; active = well fitted curve in the direction sought with a large enough effect; an effect the other way counts as inactive or inconclusive; also: potency is read from the fitted curve at half-maximal effect; nearly all actives have a fitted effect of over 45% in size); conditions: N2a mouse neuroblastoma cell viability; activity change, negative = cytotoxicity: at 92.2 µM (top of the series)
Outline: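 First, 1500 N2a cells per well incubate 5 hr at 37 °C; next, compounds are added and incubated 40 hr at 37 °C; finally CellTiter-Glo is added and luminescence read after 20 min, with AC50 derived by Hill modeling.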

[13] = Cell Viability - HUV-EC-C (AID 542; active = well fitted curve in the direction sought with a large enough effect; an effect the other way counts as inactive or inconclusive;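 also: potency is read from the fitted curve at half-maximal effect; cells exposed to compound for 40 hours; nearly all actives have a fitted effect of over 35% in size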); conditions: HUV-EC-C endothelial cell viability, qHTS; series mostly up to 92.2 µM
Outline: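 Decrease in cellular ATP, quantified by luciferase luminescence, reflects toxicity in normal human vascular endothelial HUV-EC-C cells given compound for 40 hr in complete culture medium. Values are AC50s from concentration-response curves.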

[14] = Cell Viability - H-4-II-E (AID 543; active = well fitted curve in the direction sought with a large enough effect; an effect the other way counts as inactive or inconclusive;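 also: potency is read from the fitted curve at half-maximal effect; cells exposed to compound for 40 hours; nearly all actives have a fitted effect of over 35% in size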); conditions: H-4-II-E rat hepatoma viability; series mostly up to 92.2 µM
Outline: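 Here, cytotoxicity is measured in the rat hepatoma line H-4-II-E as loss of intracellular ATP after 40 hr compound treatment, detected by luciferase luminescence.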

Sequence of Glucocorticoid receptor (Homo sapiens) (P04150 whole entry, looked up, the tested form may be a part): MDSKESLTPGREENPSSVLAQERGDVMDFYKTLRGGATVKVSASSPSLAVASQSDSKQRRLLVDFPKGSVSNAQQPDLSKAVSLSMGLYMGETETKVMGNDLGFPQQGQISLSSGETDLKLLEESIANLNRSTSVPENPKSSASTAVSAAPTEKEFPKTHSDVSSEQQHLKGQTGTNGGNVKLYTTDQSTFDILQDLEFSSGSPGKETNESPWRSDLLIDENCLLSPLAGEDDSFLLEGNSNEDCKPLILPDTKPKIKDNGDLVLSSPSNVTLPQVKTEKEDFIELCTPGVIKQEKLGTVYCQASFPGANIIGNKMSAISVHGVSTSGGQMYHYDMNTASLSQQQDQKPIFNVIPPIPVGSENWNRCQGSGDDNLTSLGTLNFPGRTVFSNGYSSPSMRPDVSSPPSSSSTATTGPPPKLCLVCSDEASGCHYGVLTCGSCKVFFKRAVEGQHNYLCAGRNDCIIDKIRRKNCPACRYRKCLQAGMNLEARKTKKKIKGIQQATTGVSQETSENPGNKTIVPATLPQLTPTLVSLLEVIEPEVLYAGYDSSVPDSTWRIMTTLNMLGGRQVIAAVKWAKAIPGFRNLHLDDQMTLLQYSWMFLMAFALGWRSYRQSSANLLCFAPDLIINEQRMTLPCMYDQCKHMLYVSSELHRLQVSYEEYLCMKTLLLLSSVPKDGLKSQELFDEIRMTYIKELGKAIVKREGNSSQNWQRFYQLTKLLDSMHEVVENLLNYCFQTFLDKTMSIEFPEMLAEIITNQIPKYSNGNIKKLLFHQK
Sequence of Cytochrome P450 1A2 (Homo sapiens) (P05177 whole entry, looked up): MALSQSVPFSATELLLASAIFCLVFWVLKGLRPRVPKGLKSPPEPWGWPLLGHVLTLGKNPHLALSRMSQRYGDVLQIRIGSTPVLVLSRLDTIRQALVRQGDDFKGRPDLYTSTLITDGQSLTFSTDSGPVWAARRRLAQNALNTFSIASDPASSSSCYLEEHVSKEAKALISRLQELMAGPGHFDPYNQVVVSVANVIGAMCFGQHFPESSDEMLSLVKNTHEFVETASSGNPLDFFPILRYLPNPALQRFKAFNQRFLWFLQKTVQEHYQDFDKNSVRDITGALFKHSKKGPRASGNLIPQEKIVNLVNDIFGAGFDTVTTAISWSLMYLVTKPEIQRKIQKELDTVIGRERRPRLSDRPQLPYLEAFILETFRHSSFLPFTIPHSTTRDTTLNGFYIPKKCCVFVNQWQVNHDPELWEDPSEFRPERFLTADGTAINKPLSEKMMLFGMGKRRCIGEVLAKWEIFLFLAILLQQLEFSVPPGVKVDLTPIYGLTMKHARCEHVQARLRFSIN

CC(=O)OCC(=O)[C@@]1(O)[C@H](C)C[C@H]2[C@@H]3CCC4=CC(=O)C=C[C@]4(C)[C@@]3(F)[C@@H](O)C[C@@]21C
inactive: activity change, negative = inhibition ([1]; at 17.2 µM (top of the series)) -10.4% | activity change, negative = inhibition ([2]; at 17.2 µM (top of the series)) 29.8% | activity, negative = inhibition ([3]; at 17.2 µM (top of the series)) -9.24%

CC(=O)OCC(=O)[C@@]12OC(C)(C)O[C@@H]1C[C@H]1[C@@H]3C[C@H](F)C4=CC(=O)C=C[C@]4(C)[C@@]3(F)[C@@H](O)C[C@@]12C
active: Potency [4] 0.00057 µM
inactive: activity change, negative = inhibition ([1]; at 17.2 µM (top of the series)) -9.69% | activity change, negative = inhibition ([2]; at 17.2 µM (top of the series)) 15.1% | activity, negative = inhibition ([3]; at 17.2 µM (top of the series)) -3.28%

O=C(OCCOCCO)c1ccccc1Nc1cccc(C(F)(F)F)c1
inactive: activity change, negative = inhibition ([1]; at 17.2 µM (top of the series)) -27.7% | activity change, negative = inhibition ([2]; at 17.2 µM (top of the series)) -18% | activity, negative = inhibition ([3]; at 17.2 µM (top of the series)) -10.5% | Potency [4] > 20.6 µM | Potency [5] > 20.6 µM | outcome [6]

O=C1c2ccccc2C(=O)C1c1ccccc1
inactive: activity change, negative = inhibition ([1]; at 17.2 µM (top of the series)) -0.252% | activity change, negative = inhibition ([2]; at 17.2 µM (top of the series)) -11.7% | activity, negative = inhibition ([3]; at 17.2 µM (top of the series)) 3.06% | Potency [4] > 20.6 µM | Potency [5] > 20.6 µM | outcome [6]

C[C@H](CCC(=O)O)[C@H]1CC[C@H]2[C@@H]3C(=O)C[C@@H]4CC(=O)CC[C@]4(C)[C@H]3CC(=O)[C@]12C
inactive: activity change, negative = inhibition ([1]; at 17.2 µM (top of the series)) 8.36% | activity change, negative = inhibition ([2]; at 17.2 µM (top of the series)) 13.3% | activity, negative = inhibition ([3]; at 17.2 µM (top of the series)) 1.08% | Potency [4] > 20.6 µM

CN1CCN(C(c2ccccc2)c2ccccc2)CC1
inactive: activity change, negative = inhibition ([1]; at 17.2 µM (top of the series)) 4.01% | Potency [7] | activity, negative = inhibition ([3]; at 17.2 µM (top of the series)) 3.06% | Potency [4] > 20.6 µM | Potency [5] > 20.6 µM | outcome [6]

CC(CCc1ccccc1)NCC(O)c1ccc(O)c(C(N)=O)c1 (stereo not given)
inactive: activity change, negative = inhibition ([1]; at 17.2 µM (top of the series)) 5.69% | activity change, negative = inhibition ([2]; at 17.2 µM (top of the series)) 9.12% | activity, negative = inhibition ([3]; at 17.2 µM (top of the series)) 9.7% | Potency [4] > 20.6 µM

C[C@@H]1C(=O)NC2=Nc3cccc(Cl)c3CN21
inactive: activity change, negative = inhibition ([1]; at 38 µM (top of the series)) 9.37% | activity change, negative = inhibition ([2]; at 38 µM (top of the series)) -0.581% | activity, negative = inhibition ([3]; at 38 µM (top of the series)) -15.9% | Potency [4] > 46 µM | Potency [5] > 46 µM

Oc1c(Cl)cc(Cl)cc1Sc1cc(Cl)cc(Cl)c1O
inactive: activity change, negative = inhibition ([1]; at 17.2 µM (top of the series)) -12.3% | Potency [8] > 92 µM | Potency [4] > 20.6 µM | outcome [6]
active: Potency [9] 47.8 µM | Potency [10] 36.2 µM | Potency [11] 27.9 µM | activity change, negative = inhibition ([2]; at 17.2 µM (top of the series)) -126% | activity, negative = inhibition ([3]; at 17.2 µM (top of the series)) -99.1% | Potency [12] 31.6 µM | Potency [13] 20 µM | Potency [14] 31.6 µM

Nc1cc(Cl)c(NC2=NCCN2)c(Cl)c1
inactive: activity change, negative = inhibition ([1]; at 38 µM (top of the series)) 2.68% | activity change, negative = inhibition ([2]; at 38 µM (top of the series)) -7.69% | activity, negative = inhibition ([3]; at 38 µM (top of the series)) -3.42% | Potency [4] > 46 µM | Potency [5] > 46 µM | outcome [6]

CC(=O)OCC(=O)[C@@]1(OC(C)=O)[C@@H](C)C[C@H]2[C@@H]3C[C@H](F)C4=CC(=O)C=C[C@]4(C)[C@@]3(F)[C@@H](O)C[C@@]21C
active: Potency [4] 0.000878 µM
inactive: activity change, negative = inhibition ([1]; at 17.2 µM (top of the series)) -3.12% | activity change, negative = inhibition ([2]; at 17.2 µM (top of the series)) 17.4% | activity, negative = inhibition ([3]; at 17.2 µM (top of the series)) 0.432%
